PubChem BioAssay AID1671192 (National Center for Advancing Translational Sciences (NCATS), 2021)
Results filed as inconclusive are left out. Values without a mark were called inactive. Calls come from the whole dose curve; as a rule, active = well fitted curve in the direction sought with a large enough effect; inconclusive = small, poorly fitted or top-dose-only effect, or another doubt; inactive = no such curve, though single readings can be large or run the other way.

These molecules were tested against Polyunsaturated fatty acid lipoxygenase ALOX15 (Homo sapiens) (UniProt P16050) (assay: Counterscreen qHTS for inhibitors of human arachidonate 12S-lipoxygenase (ALOX12): ALOX15 Assay). Settings: purified ALOX15 enzyme activity; series mostly up to 110 µM; activity change, negative = inhibition: at the top concentration.
Chain of Polyunsaturated fatty acid lipoxygenase ALOX15 (Homo sapiens) (P16050 whole entry, looked up): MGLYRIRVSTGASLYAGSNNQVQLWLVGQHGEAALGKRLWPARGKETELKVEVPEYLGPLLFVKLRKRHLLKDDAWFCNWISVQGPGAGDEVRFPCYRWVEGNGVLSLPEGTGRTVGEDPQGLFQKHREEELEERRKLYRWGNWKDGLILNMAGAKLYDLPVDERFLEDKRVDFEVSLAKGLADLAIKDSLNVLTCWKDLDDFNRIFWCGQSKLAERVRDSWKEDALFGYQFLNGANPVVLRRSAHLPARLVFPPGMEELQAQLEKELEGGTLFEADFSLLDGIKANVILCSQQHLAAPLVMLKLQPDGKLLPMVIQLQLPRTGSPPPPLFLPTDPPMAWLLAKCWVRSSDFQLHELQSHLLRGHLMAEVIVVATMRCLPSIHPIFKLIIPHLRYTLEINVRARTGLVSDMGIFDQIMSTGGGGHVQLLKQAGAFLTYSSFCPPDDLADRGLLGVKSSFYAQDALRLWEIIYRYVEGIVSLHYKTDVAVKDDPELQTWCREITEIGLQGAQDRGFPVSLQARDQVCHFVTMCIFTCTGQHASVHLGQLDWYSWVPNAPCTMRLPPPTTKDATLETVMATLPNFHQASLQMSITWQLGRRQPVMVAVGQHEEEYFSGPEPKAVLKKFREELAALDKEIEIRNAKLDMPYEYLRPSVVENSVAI
Procedure, shortened: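 Purified human ALOX15 (15hLO-1) at 40 nM in 25 mM HEPES, 0.01% Triton X-100, pH 7.5, preincubated with compound 15 min at RT. Then 50 uM arachidonic acid for 30 min; hydroperoxide detected by Fe-xylenol orange as the 573/405 nm absorbance ratio.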
Note: 0% is about no effect.

**Q.** With CC(C)NC(=O)N1CCC(c2nnc3n2CCNC3)CC1 as the molecule, how does the “activity change, negative = inhibition” value read?
**A.** 6.45% [at 146 µM]

**Q.** Which “activity change, negative = inhibition” value does the source give for O=C1NCc2ccccc2CC12CCN(Cc1cc(O)cc(O)c1)CC2 here?
**A.** -26.5%

**Q.** How did the “activity change, negative = inhibition” value turn out when Cn1nc(C2CCNC2)c2c(C(=O)NCc3ccc(F)cc3)cc(C3CC3)nc21 (stereo not drawn) was run?
**A.** -27.2%

**Q.** For CC(=O)NCCC(=O)N1Cc2ccccc2CC2(CCCN2CC2CCNC2)C1 (stereo not drawn), which “activity change, negative = inhibition” value is on record?
**A.** -24.8%

**Q.** CC(CCc1ccccc1)Nc1ncnc2c1CN(C1CCNC1)C(=O)CN2C (stereo not drawn) was tested. Which “activity change, negative = inhibition” value did it give?
**A.** -15.6%

**Q.** Which “activity change, negative = inhibition” value does the source give for CC(=O)NCCC(=O)N1Cc2ccccc2CC2(CCCN2CC2CCNCC2)C1 (stereo not drawn) here?
**A.** -22.8%

**Q.** CN1CCCC2(Cc3ccccc3CN(C(=O)c3ccc(Cl)cc3)C2)C1 (stereo not drawn) was tested. Which “activity change, negative = inhibition” value did it give?
**A.** -23.7%

**Q.** Which “activity change, negative = inhibition” value does the source give for CC(C)[S+](=O)([O-])N1CCCC1c1nnc2n1CCNC2 (stereo not drawn) here?
**A.** -2.34% [at 146 µM]

**Q.** For COc1cccc(N2C(=O)NC(=NC3CCCC3)C23CCN(CC2CC2)C3)c1 (stereo not drawn), which “activity change, negative = inhibition” value is on record?
**A.** -4.92%

**Q.** For O=C(N1CCCC1)N1CCCC(c2nnc3n2CCNC3)C1 (stereo not drawn), which “activity change, negative = inhibition” value is on record?
**A.** 9.46% [at 146 µM]

**Q.** O=S1(=O)CCCN1C1CCN(Cc2cccc3ccccc23)CC1 was tested. Which “activity change, negative = inhibition” value did it give?
**A.** 5.45% [at 146 µM]

**Q.** O=S(=O)(c1ccccc1)N1Cc2ccccc2CC2(CCN(Cc3cccnc3)C2)C1 (stereo not drawn) was tested. Which “activity change, negative = inhibition” value did it give?
**A.** -36.4%

**Q.** Which “activity change, negative = inhibition” value does the source give for O=C1NCc2ccccc2CC12CCN(Cc1ccccc1Cl)C2 (stereo not drawn) here?
**A.** -25.7% [at 146 µM]

**Q.** Which “activity change, negative = inhibition” value does the source give for CSc1ccc(-c2ccc(C=O)cc2)cc1 here?
**A.** -27.8% [at 233 µM]

**Q.** How did the “activity change, negative = inhibition” value turn out when COc1ccc2c(c1)CCCN2C1CNC1 was run?
**A.** -22.1% [at 233 µM]

**Q.** How did the “activity change, negative = inhibition” value turn out when CN1CC(=O)N(C2CCCNCC2)Cc2c1ncnc2N1CCN(c2ccccn2)CC1 (stereo not drawn) was run?
**A.** -0.605%

**Q.** O=[S+]([O-])(c1ccccc1)N1CC(Oc2ccc3c(c2)OCO3)C1 was tested. Which “activity change, negative = inhibition” value did it give?
**A.** -9.22% [at 146 µM]

**Q.** Which “activity change, negative = inhibition” value does the source give for O=C1NCc2ccccc2CC12CCN(Cc1c(Cl)cncc1Cl)C2 (stereo not drawn) here?
**A.** 7.44%
